# Bioassay records from PubChem.
# Vaccinia Venus = vaccinia inhibition (Venus reporter); Vaccinia virus Venus reporter expression, fluorescence; actives 0.46% (n = 330,000); Potency, µM (highest dose often 36.5 µM), most hits filed as inhibitors; AID 720580; calls by dose curve; tested in A549 cells; note: nearly all actives have a fitted effect of over 30% in size
# MARV entry inh = inhibitors of Marburg virus binding or cell entry. Marburg virus pseudotyped entry inhibition, cell reporter. Potency, µM (series often up to 37.8 µM), most hits filed as inhibitors. actives 1.8% (n = 300,000). AID 540276; calls by dose curve; tested in HEK293 cells
# HCV inhibitor = blocks hepatitis C virus | Huh7.5.1 HCVcc-Cre infection, luciferase reporter, 44 h | Potency, µM (top dose mostly 41.8 µM), usual class: inhibitors | actives 3.4% (n = 340,000) | AID 651820; active = well fitted inhibition curve with a large enough effect; inconclusive = small, poorly fitted or top-dose-only effect, or another doubt; inactive = no such curve, though single readings can be large or run the other way
#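 Antiviral activity was scored by luciferase reporter output from cells infected with HCVcc-Cre (~0.5 moi) in presence of compound, 44 h infection period, cells seeded 1,000/well 4 h prior.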
# Vaccinia mCherry = vaccinia inhibition (mCherry reporter) | Potency, µM (series often up to 36.5 µM), usual class: inhibitors | AID 720579 | actives 0.63% (n = 310,000) | Vaccinia virus mCherry reporter infection, fluorescence; calls by dose curve; tested in A549 cells; note: nearly all actives have a fitted effect of over 35% in size
# Lassa entry inh = blocks Lassa virus binding to or entry into cells; Lassa virus pseudotype entry inhibition, cell reporter; actives 1.2% (n = 300,000); Potency, µM (highest dose often 37.9 µM), actives largely listed as inhibitors; calls by dose curve; tested in HEK293 cells; note: nearly all actives have a fitted effect of over 50% in size
# Numbers stand for hits; n = inactive; u = inconclusive; x = not tested or not shown; ! = repeats disagree; [ ] = another dose, or the depositor's remark. Shown are actives, neighbours in structure and some others; about 4.6% of the full set was active somewhere.
SMILES,Vaccinia Venus,MARV entry inh,HCV inhibitor,Vaccinia mCherry,Lassa entry inh
Cc1ccc(S(=O)(=O)/N=C(/Nc2cccc(O)c2)c2ccccc2)cc1,n,u,11.2µM,n,n
OCc1ccc(O)c2ncccc12,u,u,11.2µM,x,u
CN(Cc1nc(Cc2ccccc2F)no1)Cc1cccc2ncccc12,n,n,11.2µM,n,u
CN(C)c1ccc(/C=C/c2ccnc3c(N)cccc23)cc1,n,x,x,n,x
O=C1c2[nH]nc(-c3ccccc3O)c2C(c2cccc(O)c2)N1Cc1ccco1 (stereo unspecified),n,n,u,x,0.501µM
CC(C)(C)NC(=O)c1cccc(NC(=O)c2ccc(NC(=O)c3ccco3)cc2)c1,n,u,2.5µM,n,u
COc1ccc(C(c2nnnn2C2CCCCC2)N2CCN(c3ccc(OC)cc3)CC2)cc1 (stereo unspecified),n,u,u,x,u
O=C(Nc1ccc(S(=O)(=O)N2CCOCC2)cc1)c1ccc(Cl)cc1,n,x,u,n,x
O=C(C[n+]1ccc(-c2cc(C(=O)Nc3cccc(C(F)(F)F)c3)c3ccccc3n2)cc1)c1cccc([N+](=O)[O-])c1,n,u,12.6µM,n,n
CCOC(=O)c1ccc(NC(=O)CSc2nc3ccccc3c(=O)n2CCC(=O)NC2CCCCC2)cc1,n,x,x,n,n
O=c1oc2cc(Oc3c([N+](=O)[O-])cc(C(F)(F)F)cc3[N+](=O)[O-])ccc2c2c1CCCC2,x,u,3.2µM,x,n
O=C(Nc1ccc(SC(F)F)cc1)c1ccc2c(=O)n3c(nc2c1)CCC3,x,x,3.98µM,x,x
Cc1ccnc(NC(=O)c2ccc(Cl)c(S(=O)(=O)N3CCCCC3)c2)c1,x,x,13µM,x,x
Cc1cccc(N2CCN(C(=O)C(NS(=O)(=O)c3cccs3)c3ccccc3)CC2)c1C (stereo unspecified),n,n,n,u,2.6µM
Nc1nc[nH]c(=O)c1N,n,x,x,n,x
COc1ccc(CN(C)C(=O)c2cccc(C(=O)N(C)Cc3ccc(OC)cc3)c2)cc1,x,n,11µM,x,x
CCC(CO)Oc1cc(NCc2ccc(C)cc2)c2ncn(C(C)C)c2c1 (stereo unspecified),n,x,u,n,x
Nc1ccc(C(=O)N/N=C\c2cc(N=Nc3cccc4ccccc34)ccc2O)cc1,x,16µM,11µM,x,u
Cc1cc(C(=O)Nc2cccc(C(=O)O)c2)oc1C,n,u,n,n,3.5µM
CC(=O)c1c(C)oc2ccc(N(C(=O)Oc3ccccc3)S(=O)(=O)c3ccc(C(C)(C)C)cc3)cc12,n,x,x,n,n
CC(=O)Nc1ccc(NC(=O)c2c(C)nn(Cc3ccccc3)c2Cl)cc1,n,u,n,u,n
COC(=O)C1=C(C)NC(=O)NC1c1ccc([N+](=O)[O-])o1 (stereo unspecified),n,n,n,n,n
COc1cc(CNCCc2c[nH]c3ccccc23)ccc1OCc1ccc(F)cc1,u,u,13µM,10µM,n
CCOC(=O)c1ccc(NC(=O)c2cn(-c3ccccc3)nc2-c2ccncc2)cc1,n,7.1µM,u,n,n
CCN(CC)c1ccc(/C=N/NC(=S)NCc2ccco2)cc1,n,u,u,u,2.1µM
SMILES,Vaccinia Venus,MARV entry inh,HCV inhibitor,Vaccinia mCherry,Lassa entry inh
O=c1c2ccccc2sn1-c1ccc(F)cc1,n,x,u,n,x
CC1(C)Cc2cccc(OCC(=O)Nc3ccccc3F)c2O1,x,x,n[8.37 µM],x,x
CCOc1ccc(C(NC(C)=O)c2cc(Cl)c3cccnc3c2O)cc1 (stereo unspecified),u,x,x,5µM,x
Cc1ccc(C(=O)N2CCN(C3c4cccc5cccc(c45)C3NS(=O)(=O)c3ccccc3)CC2)cc1 (stereo unspecified),n,11.2µM,u,x,12.6µM
O[C@@H](c1cc(C(F)(F)F)nc2c(C(F)(F)F)cccc12)[C@H]1CCCCN1,u,x,8.91µM,u,x
COc1ccc(C=CC(=O)c2cc(O)ccc2O)cc1,n,n,u,7.9µM,u
CCOC(=O)c1oc2ccc(CNC3CCCCC3)c(Cl)c2c1C,n,7.3µM,u,n,u
COc1cccc(-c2nc(N3CCCCC3C)c3ccccc3n2)c1O (stereo unspecified),n,u,8.9µM,n,n
Cc1ccc(S(=O)(=O)N2CCOCC2)cc1C(=O)O,x,n,n,x,n
CCN(CC)CCN1C(=O)C(O)=C(C(=O)c2cccs2)[C@@H]1c1ccccn1,x,n,x,x,x
Cc1ccc(-c2nc(NCCN(C)C)c3ccccc3n2)cc1,u,u,n,u,u
CN(c1ccccc1C(=O)Nc1ccc(S(=O)(=O)N2CCCC2)cc1)S(C)(=O)=O,n,n,n,n,n
COc1ccccc1CNC(=O)C(=O)NCC(c1ccco1)S(=O)(=O)c1cccs1 (stereo unspecified),n,x,x,n,u
COc1cccc([C@@H]2Oc3ccc(Br)cc3C[C@H]2OC(=O)Nc2cc(OC)c(OC)c(OC)c2)c1,x,n,x,x,x
Nc1ccc(C(=O)N/N=C/c2sc(N3CCOCC3)nc2-c2ccccc2)cc1,n,u,u,n,n
O=[N+]([O-])c1ccc(/C=N/N=C/c2ccc([N+](=O)[O-])o2)o1,n,u,4.5µM,n,u
CCn1c(Cn2nnc(-c3ccccc3)n2)nnc1SCC(=O)Nc1ccc(C(C)=O)cc1,n,u,u,n,n
Cc1ccc(CN2CCOc3ccc(CN4CCC(O)(c5cccnc5)CC4)cc3C2)cc1C,u,x,x,n,x
CN(C)C(=O)[C@@H]1C[C@@H](Sc2nc3ccccc3[nH]2)CN1Cc1ccnc2ccccc12,n,x,x,n,x
CCc1cc2c(nc1CC)CCN(CC/C(C)=N/O[C@H](C)c1cn([C@H](CO)Cc3ccccc3)nn1)C2,x,n,x,x,x
O=S(=O)(NCC(c1cccnc1)N1CCN(c2ccccc2F)CC1)c1cccs1 (stereo unspecified),n,n,n,n,x
COc1cc2c(C#CCCO)c(-c3ccsc3)oc(=O)c2cc1OC,u,x,10µM,n,x
Cc1cc([N+](=O)[O-])c2ccccc2[n+]1[O-],x,x,11µM,x,x
CCC(C)NC(=O)Cn1c(=O)n(-c2ccc(OC)c(OC)c2)c(=O)c2ccccc21 (stereo unspecified),n,n,x,n,n
CN1CCN(C(=O)c2cnn(-c3cccc(Cl)c3)c2C2CCN(C(=O)OC(C)(C)C)CC2)CC1,n,x,x,n,u
Cc1ccc(C(=O)Sc2cccccc2=O)cc1,1.78µM,u,n,1µM,u
CCOc1ccccc1CN1CCC(Oc2ccc(C(=O)NCc3ccccn3)cc2)CC1,x,x,n,x,x
CCOc1ccc(-n2c(SCC(=O)N3CCC(C)CC3)nc3c([nH]c4ccccc43)c2=O)cc1,n,x,x,n,n
